Reference: the supplement of paper PMC8877412
Structures can show the parent of a compound that is named as a salt. ± gives the uncertainty stated by the source.

These compounds were tested on NCC-PMP1-C1 (assay: cell viability relative to DMSO control; higher = less growth inhibition). Conditions: 10 µM; 72 h.
Description: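 NCC-PMP1-C1 pseudomyxoma peritonei cells were seeded in 384-well plates coated with Matrigel and MEF (1e4 cells). Viability was read after 72 h by CCK-8 and expressed as % of the DMSO control, mean ± SD of duplicates.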

SMILES | cell viability
O=C1NC(=O)[C@@H](c2cn3c4c(cccc24)CCC3)[C@@H]1c1c[nH]c2ccccc12 [Tivantinib (ARQ 197)] | 79.8 ± 7.7%
Nc1ccn([C@@H]2O[C@H](CO)[C@@H](O)C2(F)F)c(=O)n1 [Gemcitabine] | 68.1 ± 11%
C[C@H](NC(=O)Cc1cc(F)cc(F)c1)C(=O)N[C@H](C(=O)OC(C)(C)C)c1ccccc1 | 96.2 ± 2.6%
CNC(=O)c1ccc(-c2cnc3ncc(Cc4ccc5ncccc5c4)n3n2)cc1F | 108 ± 9.8%
CC(=O)Oc1ccccc1C(=O)O [Aspirin] | 110 ± 4.8%
COc1cc2ncnc(Nc3ccc(F)c(Cl)c3)c2cc1NC(=O)/C=C/CN1CCCCC1 | 68.1 ± 1.6%
CN(C)/N=N/c1[nH]cnc1C(N)=O [Dacarbazine] | 111.7 ± 1.1%
CC(C)(C#N)c1cc(Cn2cncn2)cc(C(C)(C)C#N)c1 [Anastrozole] | 110 ± 6.5%
Nc1ncn([C@@H]2O[C@H](CO)[C@@H](O)[C@H]2O)c(=O)n1 [Azacitidine] | 83.3 ± 6.9%
CC[C@]1(O)C[C@@H]2CN(CCc3c([nH]c4ccccc34)[C@@](C(=O)OC)(c3cc4c(cc3OC)N(C)[C@H]3[C@@](O)(C(=O)OC)[C@H](OC(C)=O)[C@]5(CC)C=CCN6CC[C@]43[C@@H]65)C2)C1 [Vinblastine sulfate] | 43.6 ± 2.9%
Nc1nc(Cl)nc2c1ncn2[C@H]1C[C@H](O)[C@@H](CO)O1 [Cladribine] | 97.8 ± 1.1%
CC(C)(C)c1cc(NC(=O)Nc2ccc(-c3cn4c(n3)sc3cc(OCCN5CCOCC5)ccc34)cc2)no1 [Quizartinib (AC220)] | 78.9%
COc1cccc2c1C(=O)c1c(O)c3c(c(O)c1C2=O)C[C@@](O)(C(=O)CO)C[C@@H]3O[C@H]1C[C@H](N)[C@@H](O)[C@H](C)O1 [Epirubicin HCl] | 3.6 ± 0.6%
CCCCCOC(=O)Nc1nc(=O)n([C@@H]2O[C@H](C)[C@@H](O)[C@H]2O)cc1F [Capecitabine] | 98.9 ± 16%
CC[C@]1(O)C[C@H]2CN(CCc3c([nH]c4ccccc34)[C@@](C(=O)OC)(c3cc4c(cc3OC)N(C=O)[C@H]3[C@@](O)(C(=O)OC)[C@H](OC(C)=O)[C@]5(CC)C=CCN6CC[C@]43[C@@H]65)C2)C1 [Vincristine] | 50.8 ± 0.53%
CNC[C@H](O)c1ccc(O)c(O)c1 [Epinephrine Bitartrate] | 127 ± 6.3%
C[C@@H]1CCN(C(=O)CC#N)C[C@@H]1N(C)c1ncnc2[nH]ccc12 | 77.2 ± 22%
CO[C@H](C(=O)[C@@H](O)[C@@H](C)O)[C@@H]1Cc2cc3cc(O[C@H]4C[C@@H](O[C@H]5C[C@@H](O)[C@H](O)[C@@H](C)O5)[C@H](O)[C@@H](C)O4)c(C)c(O)c3c(O)c2C(=O)[C@H]1O[C@H]1C[C@@H](O[C@H]2C[C@@H](O[C@H]3C[C@](C)(O)[C@H](O)[C@@H](C)O3)[C@H](O)[C@@H](C)O2)[C@H](O)[C@@H](C)O1 [Mithramycin A] | 7.11 ± 5.3%
Nc1cccc2c1CN(C1CCC(=O)NC1=O)C2=O (stereo not given) [Lenalidomide] | 106 ± 3.2%
CCOC(=O)[C@H](CCc1ccccc1)N[C@H]1CS[C@H](c2cccs2)CN(CC(=O)O)C1=O [Temocapril HCl] | 84.76 ± 0.83%

SMILES | cell viability
O=S(=O)(O)CCS [Mesna] | -9.24%
CN1c2cc(O)c(N=NC(N)=O)cc2CC1S(=O)(=O)O (stereo not given) [Carbazochrome sodium sulfonate (AC-17)] | 90.4 ± 9.1%
COc1c2occc2cc2ccc(=O)oc12 [Methoxsalen] | 92.6 ± 16%
Cc1ccc(C(=O)Nc2ccc(CN3CCN(C)CC3)c(C(F)(F)F)c2)cc1C#Cc1cnc2cccnn12 | 1.8 ± 0.67%
CC(=O)[C@]1(O)Cc2c(O)c3c(c(O)c2[C@@H](O[C@H]2C[C@H](N)[C@H](O)[C@H](C)O2)C1)C(=O)c1ccccc1C3=O [Idarubicin HCl] | 4.26 ± 0.73%
COC(=O)c1ccc2c(C(=Nc3ccc(N(C)C(=O)CN4CCN(C)CC4)cc3)c3ccccc3)c(O)[nH]c2c1 [Nintedanib (BIBF 1120)] | 23.9 ± 1.6%
COc1cc2c(Oc3ccc(NC(=O)C4(C(=O)Nc5ccc(F)cc5)CC4)cc3F)ccnc2cc1OCCCN1CCOCC1 | 2.42 ± 1%
CCCS(=O)(=O)Nc1ccc(F)c(C(=O)c2c[nH]c3ncc(-c4ccc(Cl)cc4)cc23)c1F [Vemurafenib (PLX4032, RG7204)] | -12.5 ± 0.2%
COc1cc2nccc(Oc3ccc(NC(=O)C4(C(=O)Nc5ccc(F)cc5)CC4)cc3)c2cc1OC | 48.9 ± 2.8%
CS(=O)(=O)c1ccc(C(=O)Nc2ccc(Cl)c(-c3ccccn3)c2)c(Cl)c1 [Vismodegib (GDC-0449)] | 90.5 ± 3.3%
C#Cc1cccc(Nc2ncnc3cc(OCCOC)c(OCCOC)cc23)c1 [Erlotinib HCl (OSI-744)] | 74.6 ± 2.7%
COc1cc(Nc2c(C#N)cnc3cc(OCCCN4CCN(C)CC4)c(OC)cc23)c(Cl)cc1Cl [Bosutinib (SKI-606)] | 52.4 ± 0.73%
CCC(C)n1ncn(-c2ccc(N3CCN(c4ccc(OCC5COC(Cn6cncn6)(c6ccc(Cl)cc6Cl)O5)cc4)CC3)cc2)c1=O (stereo not given) [Itraconazole] | 81.9 ± 2.1%
COc1cc2/c(=N/c3ccc(Br)cc3F)nc[nH]c2cc1OCC1CCN(C)CC1 [Vandetanib (ZD6474)] | 54.7 ± 4.9%
COc1ccc2[nH]c([S@@+]([O-])Cc3ncc(C)c(OC)c3C)nc2c1 [Esomeprazole Sodium] | 108 ± 1.5%
CN1CCN(CCOc2cc(OC3CCOCC3)c3c(Nc4c(Cl)ccc5c4OCO5)ncnc3c2)CC1 [Saracatinib (AZD0530)] | 49.7 ± 2%
Nc1nc2[nH]cc(CCc3ccc(C(=O)N[C@@H](CCC(=O)O)C(=O)O)cc3)c2c(=O)[nH]1 [Pemetrexed Disodium Hydrate] | 101 ± 18%
C/C(=C\c1csc(C)n1)[C@@H]1C[C@@H]2O[C@]2(C)CCC[C@H](C)[C@H](O)[C@@H](C)C(=O)C(C)(C)[C@@H](O)CC(=O)N1 | 73.7 ± 4.9%
COc1ccc(C2=N[C@@H](c3ccc(Cl)cc3)[C@@H](c3ccc(Cl)cc3)N2C(=O)N2CCNC(=O)C2)c(OC(C)C)c1 [Nutlin-3] | 74.1 ± 4.9%
O=C(Nc1nc2cccc(-c3ccc(CN4CCS(=O)(=O)CC4)cc3)n2n1)C1CC1 [Filgotinib (GLPG0634)] | 93.7 ± 8.6%
